Screening data: PubChem BioAssay, National Center for Advancing Translational Sciences (NCATS)
Shown are actives, neighbours in structure and some others; about 12% of the full set was active somewhere.
PLK1 PBD inh: inhibitors of human PLK1 polo-box domain binding. Potency, µM, inactives show max response, negative = inhibition, most hits filed as inhibitors. Plk1 PBD binding of FITC phosphopeptide, fluorescence polarization. actives 2.8% (n = 360,000); further: potency means the concentration at half of the fitted maximal effect; series mostly up to about 57 µM; on the % scale 0 is the no-effect control and ±100 the full control effect; nearly all actives have a fitted effect of over 65% in size
G9a block: inhibitors of human histone lysine methyltransferase G9a; Potency, µM (doses to about 102 µM), without a hit: at the top dose activity, negative = inhibition, most hits filed as inhibitors; actives 8.8% (n = 350,000); G9a H3K9 monomethylation, AlphaScreen, 2 h; Q96KQ7; AID 504332; further: potency means the concentration at half of the fitted maximal effect; on the % scale 0 is the no-effect control and ±100 the full control effect; nearly all actives have a fitted effect of over 75% in size
Target sequence (Q96KQ7 913-1193 limits assumed): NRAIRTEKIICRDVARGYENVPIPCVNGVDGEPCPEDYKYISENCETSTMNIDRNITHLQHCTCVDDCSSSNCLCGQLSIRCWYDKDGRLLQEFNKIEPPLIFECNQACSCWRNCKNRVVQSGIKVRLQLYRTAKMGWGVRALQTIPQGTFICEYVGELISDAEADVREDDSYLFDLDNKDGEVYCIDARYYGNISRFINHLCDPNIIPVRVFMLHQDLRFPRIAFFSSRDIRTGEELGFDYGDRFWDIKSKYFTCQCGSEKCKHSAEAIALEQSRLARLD
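Readings reflect AlphaScreen signal from monomethyl-H3K9 antibody detection. HMT at 20 nM; substrate b-H3K9 500 nM; cofactor SAM 20 uM; 2 h RT reaction; compounds tested as titrations in qHTS with 15 min preincubation.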
BAZ2B inh: blocks human BAZ2B. Q9UIF8. AlphaScreen BAZ2B-H3K14Ac peptide displacement. Potency, µM (doses to about 114 µM), inactives show at the highest dose activity change, negative = inhibition, actives largely listed as inhibitors. actives 4.4% (n = 360,000). AID 504333; further: potency means the concentration at half of the fitted maximal effect; on the % scale 0 is the no-effect control and ±100 the full control effect; nearly all actives have a fitted effect of over 60% in size
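In this displacement format the biotinylated H3(5-23) peptide acetylated at Lys14 serves as ligand at 50 nM, with BAZ2B at 50 nM in PBS pH 7.4 containing 0.01% Tween-20. Donor and acceptor beads are 10 ug/mL final.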
PI5P4K alpha inh: blocks human PI5P4K alpha kinase activity; PI5P4Kalpha enzyme, ADP-Glo luminescence, 60 min; active compounds read low; max response, %; actives 1.2% (n = 330,000); AID 652105; active means max response of -50% or lower; inconclusive means between -30% and -50%; inactive means -30% or higher; further: value at the top dose of about 77 µM; on the % scale 0 is the no-effect control and ±100 the full control effect
Target sequence (P48426 whole entry, looked up): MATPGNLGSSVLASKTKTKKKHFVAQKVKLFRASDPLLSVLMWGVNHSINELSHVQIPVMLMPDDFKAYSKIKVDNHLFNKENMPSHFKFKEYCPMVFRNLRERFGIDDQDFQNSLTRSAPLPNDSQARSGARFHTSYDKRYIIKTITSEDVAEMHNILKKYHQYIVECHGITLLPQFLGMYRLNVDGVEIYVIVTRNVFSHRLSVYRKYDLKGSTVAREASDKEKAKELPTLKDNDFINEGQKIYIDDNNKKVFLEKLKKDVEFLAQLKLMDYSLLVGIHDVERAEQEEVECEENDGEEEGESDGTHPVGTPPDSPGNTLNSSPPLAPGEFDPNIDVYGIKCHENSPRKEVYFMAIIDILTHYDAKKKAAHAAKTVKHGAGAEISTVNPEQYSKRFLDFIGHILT
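PI5P4Kalpha ADP-Glo assay; 5 microM ATP final; 60 min RT reaction; HEPES pH 7.4/EGTA/CHAPS, 5% DMSO; controls lacking substrate or enzyme; luminescent end-point.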
JMJD2A Tudor: JMJD2A Tudor domain (human) inhibition; Potency, µM (series often up to 114 µM), without a hit: at the highest dose activity change, negative = inhibition, actives largely listed as inhibitors; AlphaScreen JMJD2A-Tudor / H3K4me3 peptide binding; AID 504339; actives 4.4% (n = 390,000); further: potency means the concentration at half of the fitted maximal effect; on the % scale 0 is the no-effect control and ±100 the full control effect; nearly all actives have a fitted effect of over 50% in size
HP1b binding inh: HP1-beta chromodomain-methylated histone interaction inhibition | AlphaScreen HP1-beta / biotin-H3K9me3 peptide binding | Potency, µM (series often up to 114 µM), for the others: top-dose activity change, negative = inhibition, most hits filed as inhibitors | actives 0.56% (n = 390,000); further: potency means the concentration at half of the fitted maximal effect; nearly all actives have a fitted effect of over 70% in size
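AlphaScreen: HP1-beta (50 nM) preformed 30 min with biotin-H3(1-18)K9me3 peptide (50 nM) in PBS pH 7.4, 0.01% Tween-20. Compound added for 30 min at RT, then streptavidin donor/nickel chelate acceptor beads (10 ug/mL) for 30 min.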
* marks the source's active call; other numbers are inactive results; ? = inconclusive; · = not tested or not shown; ! = a repeat was not active; [ ] = remark or other dose. Unless noted, the call rests on the fitted dose curve; in most records, active means well fitted curve in the direction sought with a large enough effect; inconclusive means small, poorly fitted or top-dose-only effect, or another doubt; inactive means no such curve, though single readings can be large; an effect the other way counts as inactive or inconclusive.

SMILES	PLK1 PBD inh	G9a block	BAZ2B inh	PI5P4K alpha inh	JMJD2A Tudor	HP1b binding inh
COC(=O)C1=C[C@@H](C(=O)OC)[C@H]2C3=C(C(=O)[C@@]2(C)NC(=O)c2ccccc2)[C@H](C)C(C(=O)OC)=C(C(=O)OC)[C@@H]3C1	·	·	·	·	-5.5%	20.5%
Cc1ccccc1NS(=O)(=O)c1cc(C(=O)NCc2ccco2)ccc1C	-8.4%	-10.6%[12.7 µM]	-27.2%	·	-18.4%	10.6%
CCOc1ccc(C(=O)NCCn2cc(SCC(=O)Nc3cc(C)on3)c3ccccc32)cc1	-13.6%	-7.0%[59 µM]	79.4µM*	-1.2	-19.2%	18.7%
COC(=O)c1sc(N)nc1C(C)(C)C	-4.3%	-50.9%[59 µM]	29.7%	5.4	-14.9%	9.3%
CCOC(=O)C1=C(C)N=c2s/c(=C/c3ccc(OCC(=O)O)cc3)c(=O)n2C1c1cc(OC)c(OC)c(OC)c1 (stereo not drawn)	-9.3%	·	-37.2%	-22.0	-26.5%	9.7%
Cc1ccc(CNc2ncnc3[nH]ncc23)o1	·	·	·	·	-9.2%	7.5%
CN1CCS/C1=C/C=C1\SC(=S)N(CC(=O)O)C1=O	119.9%	44.7µM*	50.1µM*	-2.1	?	-4.0%
CCCC1(C)C(C#N)(C#N)C1(C#N)C#N	·	8.91µM*	·	·	·	·
CC(=O)c1ccc(NS(=O)(=O)Cc2ccccc2)cc1	-0.9%	9.6%[59 µM]	1.2%	·	-17.8%	60.1%
CN(C)c1ccc(CN(CC2CCCO2)C(=O)c2cc3ccccc3o2)cc1 (stereo not drawn)	-9.4%	6.31µM*	10µM*	-6.5	44.7µM*	?
Cc1nc2ccccn2c1P(=O)(c1ccccc1)c1ccccc1	·	·	·	·	-23.8%	·
COc1ccccc1NS(=O)(=O)c1cc(C(=O)NCc2ccco2)ccc1C	-1.7%	-42.2%[59 µM]	-30.7%	-8.3	50.1µM*	7.0%
Cc1[nH]c2ccccc2c1C(=O)C(=O)NC1CC1	2.8%	·	?	1.0	1.4%	39.9%
Cc1ccccc1-c1nnc(SCC(=O)N(CC(C)C)c2c(N)n(CC(C)C)c(=O)[nH]c2=O)n1C	-0.9%	50.1µM*	-6.8%	0.0	15.2%	24.1%
CC1CCCCN1C(=O)CSc1nnc(-c2ccccc2O)o1 (stereo not drawn)	-4.0%	?	2.5%	-3.0	-14.4%	25.2%
COc1ccc(/C=C2/SC(=S)N(CCCC(=O)Nc3cccc(O)c3)C2=O)cc1	-9.2%	?	?	1.0	?	?
COC(=O)c1ccccc1N=C(SC)N(C)C	29.9µM*	15.8µM*	-1.7%	-8.7	-19.2%	2.8%
CCN(CC)CCOCCOc1cc(C)c(Cl)c(C)c1	-3.7%	5.8%	-5.8%	·	-17.7%	17.0%
Cc1nnc(C)n1/N=C/c1ccccn1	2.8%	4.6%	-1.4%	0.2	3.1%	39.4%
COc1ccc(CCNC(=O)CCOc2ccc(C(C)(C)C)cc2)cc1OC	-0.8%	·	·	8.8	-19.1%	5.5%
O=C(COc1ccccc1)NCc1n[nH]c(=S)n1-c1ccccc1	-1.0%	20µM*	-17.9%	6.3	8.91µM*	39.5%
CCN(C(=O)CCS(=O)(=O)c1cccc2nsnc12)c1cccc(C)c1	-17.0%	-6.0%[59 µM]	-1.8%	-0.3	-11.0%	26.0%
CCOC(=O)C1=C(CC)OC(N)=C(C#N)C1c1ccc(OC)cc1OC (stereo not drawn)	-2.4%	-12.3%[59 µM]	-3.6%	10.2	-18.5%	32.7%
CCCCn1c(/N=C/c2c[nH]c3ccccc23)nc2ccccc21	-2.7%	4.0%	?	·	?	-14.6%
Cc1ccc(C(=O)N/C(=C\c2ccco2)C(=O)N2CCCCC2)cc1	-4.9%	44.7µM*	-12.6%	-3.9	-20.3%	?
SMILES	PLK1 PBD inh	G9a block	BAZ2B inh	PI5P4K alpha inh	JMJD2A Tudor	HP1b binding inh
COc1ccc(CNC(=O)Cn2c(=O)oc3cc(S(=O)(=O)N4CCCCCC4)ccc32)cc1	·	-1.0%[59 µM]	-7.7%	·	-16.3%	-17.3%
COc1ccc(CN(C)C(=O)/C=C/[C@H]2O[C@@H](n3cnc4c(N)ncnc43)[C@H](O)[C@@H]2O)cc1OC	-2.5%	·	·	1.7	·	·
O=C(CN1C(=O)C2CC=CCC2C1=O)Nc1nccs1 (stereo not drawn)	-3.7%	-7.8%[12.7 µM]	-32.8%	5.2	-5.4%	14.9%
CC(C)n1c(S(=O)(=O)O)nc2ccccc21	-0.4%	44.7µM*	-17.7%	2.4	-3.1%	34.5%
CCOc1ccccc1OCCCNCc1ccco1	-9.7%	?	-10.9%	-0.7	28.2µM*	?
CCCCOC(=O)c1c(N)n(-c2ccc(OC)cc2OC)c2nc3ccccc3nc12	·	-1.7%[59 µM]	4.4%	·	4.5%	37.6%
O=C(c1ccccc1)n1nnc2ccccc21	5.97µM*	4.2%[59 µM]	8.0%	9.4	-3.4%	41.3%
CCNc1cc2c(cc1O)CCC1C2CCC2(C)C(O)CCC12 (stereo not drawn)	?	·	·	-1.2	89.1µM*	?
CCOC(=O)c1ccc(-n2c(CCC(=O)O)ccc2-c2ccc(F)cc2)cc1	-24.1%	44.7µM*	-35.7%	6.9	-34.5%	1.9%
Cc1ccc2nc(SCC(=O)N(CC(C)C)c3c(N)n(CC(C)C)c(=O)[nH]c3=O)[nH]c2c1	-5.1%	?	-0.3%	2.6	-1.7%	44.2%
Cc1ccc(CNC(=O)C(=O)NCC2OCCN2S(=O)(=O)c2ccc(Br)cc2)cc1 (stereo not drawn)	7.5%	·	-1.6%	-0.3	-17.5%	11.6%
CC1(NC(=O)Cc2csc(-c3cccc(Cl)c3)n2)CCS(=O)(=O)C1 (stereo not drawn)	0.3%	39.8%[12.7 µM]	4.7%	-3.3	-4.2%	52.8%
Cc1cc(C)n(Cc2ccc(C(=O)Nc3cccc(Br)c3)o2)n1	-7.7%	79.4µM*	-4.0%	-9.4	-8.9%	9.4%
CCOC(=O)C1=C[C@]2(CC)CCCN3CCc4c(n1c1ccccc41)[C@@H]32	-16.8%	22.4µM*!	?	4.1	-33.8%	26.5%
Cc1cccc2[nH]c3c(N4CC=C(c5ccc(F)cc5)CC4)ncnc3c12	-11.9%	?	-28.4%	-9.6	?	?
CCn1c(CCNC(=O)c2ccc(C)cc2)n[nH]c1=S	-5.1%	?	8.7%	-0.1	6.31µM*	-37.9%
O=C(CN1CC(=O)Oc2ccccc21)OCC(=O)c1ccccc1	-11.1%	?	12.6µM*	·	20µM*	44.8%
CSc1nc(NCCN(C)C)c2sc3nc(-c4ccco4)c4c(c3c2n1)CCC4	-12.0%	·	·	-10.2	89.1µM*	?
CCOc1ccc(N(C)C(CNS(=O)(=O)c2ccccc2)c2ccccc2)cc1 (stereo not drawn)	·	11.2µM*	11.2µM*	·	28.2µM*	?
COc1cc(Cl)c(C)cc1NCC(=O)Nc1cccc(S(=O)(=O)N2CCCC2)c1	-13.7%	11.2µM*	?	-0.4	?	-17.8%
CCOC(=O)c1ccccc1NC(=O)c1cc2c(s1)-c1ccccc1SC2	·	133.4%[59 µM]	74.3%	·	55.0%	97.1%
